# Assay results published in PubChem BioAssay (Tox21).
# Results filed as inconclusive are left out. Activity calls are given as the source filed them. The call rests on the fitted dose curve; in most records, active means well fitted activation curve with a large enough effect in the repeat runs; inconclusive means weak or mixed curves; inactive means no such curve, though single readings can be large or run the other way.
# Assay: qHTS assay for small molecules that induce genotoxicity in human embryonic kidney cells expressing luciferase-tagged ATAD5 (AID 651632); further: nearly all actives have a fitted effect of over 15% in size
# Conditions: HEK293T ATAD5-luciferase induction, 16 h; series mostly up to 83.3 µM
# Source text: U.S. Tox21 Program National Center for Advancing Translational Sciences [NCATS] NIH Chemical Genomics Center [NCGC] U.S. Environmental Protection Agency [EPA] National Institutes of Environmental Health Sciences [NIEHS] National Toxicology Program [NTP] U.S. Food and Drug Administration [FDA] Tox21 Assay Overview: As cancer cells divide rapidly and during every cell division they need to duplicate their genome by DNA replication. The failure to do so results in the cancer cell death. Based on this concept, many chemotherapeutic agents were developed but have limitations such as low efficacy and severe side effects etc. A new cell based assay was developed to find the compounds that effectively block DNA replication either by directly damaging DNA or by inhibiting other cellular mechanisms. Enhanced Level of Genome Instability Gene 1 (ELG1; human ATAD5) protein levels increase in response to various types of DNA damage. Using a luciferase reporter-gene tagged with ATAD5, a cell-based assay [developed by Kyungjae Myung, NHGRI, NIH] was used to measure the induction of ATAD5 in human embryonic kidney cells (HEK293T). So, increase in luciferase activity can be used to identify the compounds that cause genetic stress.
# Tox21 Assay Protocol Summary: For genotoxicity screening, 2,000 cells in 5 uL/well were dispensed into white, solid-bottom 1536-well plates using a Multidrop Combi (Thermo Scientific) dispenser. Following transfer of 23 nL compound or DMSO vehicle by a pin tool, the plates were incubated 16 hr at 37C and 5% CO2. 5 ul Amplite (AAT Bioquest, Inc.) was then added to each plate and following 30 min incubation at room temperature, luciferase activity was quantified on a ViewLux CCD-based plate reader.
row,Structure (SMILES),outcome
1,CC(C)[C@H]1CC[C@H](C)C[C@@H]1O,inactive
2,CC(=O)O[C@H]1C[C@@H]2CC[C@@]1(C)C2(C)C,inactive
3,COC(=O)c1cccc(Cl)c1,inactive
4,COc1ccc2c(c1)c1c3n2CCN(C)C3=NCC1,inactive
5,C#CCN[C@@H]1CCc2ccccc21,inactive
6,O=C1CCCCO1,inactive
7,Cc1ccnc(N)c1,inactive
8,O=C(O)CCCCCC(=O)O,inactive
9,OCC(O)CN1CCN(c2ccccc2)CC1 (stereo not given),inactive
10,C=CC/C=C/C,inactive
11,Cn1nnc2c(C(N)=O)ncn2c1=O,inactive
12,CC1CCc2c(N3CCC(O)CC3)c(F)cc3c(=O)c(C(=O)O)cn1c23 (stereo not given),inactive
13,NCC1(Cc2noc(=O)[nH]2)CCCCC1,inactive
14,CC1CC(=O)CC(C)(C)C1 (stereo not given),inactive
15,C=CC(=O)OCC1CCCO1 (stereo not given),inactive
16,Cc1c(N)cccc1Cl,inactive
17,Cn1c(=O)c2[nH]c(Br)nc2n(C)c1=O,inactive
18,CCO,inactive
19,N#Cc1cscn1,inactive
20,C=CCCCC,inactive

row,Structure (SMILES),outcome
1,Fc1ccccc1,inactive
2,COc1ccc(CCO)cc1,inactive
3,CCO[Si](CC)(OCC)OCC,inactive
4,CC(O)CC(C)O (stereo not given),inactive
5,CC(C)CCOC(=O)c1ccccc1,inactive
6,CC1=NN(c2ccc(S(=O)(=O)O)cc2)C(=O)C1,inactive
7,CCCCOCC(C)O (stereo not given),inactive
8,Cc1cc(C)c(C(=O)O)c(C)c1,inactive
9,CCCCC1CCC(O)CC1 (stereo not given),inactive
10,COC(=O)c1cc(Cl)cc(Cl)c1,inactive
11,c1ccc2c(CC3=NCCN3)cccc2c1,inactive
12,O=C(NCN1CCOCC1)c1cnccn1,inactive
13,C=CCCCCCCCC,inactive
14,[O]=[Mo](=[O])=[O],inactive
15,CC/C(C)=N\O[Si](C)(O/N=C(\C)CC)O/N=C(\C)CC,inactive
16,CCC(C)C(=O)OCCc1ccccc1 (stereo not given),inactive
17,CN1CCOC(c2ccccc2)c2ccccc2C1 (stereo not given),inactive
18,c1ccc2cnccc2c1,inactive
19,C=C(C)[C@@H]1CC=C(C)CC1,inactive
20,CC1OCCC1=O (stereo not given),inactive
